Measurements as given in PubChem BioAssay AID1835 (Johns Hopkins Ion Channel Center, 2009).
Among all 2,400 compounds or so, about 750 (31%) were called active. The list shows a part of the results. A number with no mark means an inactive call.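 Rule for the calls: active = median signal gain over dofetilide-blocked control wells reaching their mean plus 3 SD, so readout 1 at least 0; inactive = the rest.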

target: Voltage-gated inwardly rectifying potassium channel KCNH2 (Homo sapiens) (UniProt Q12809); assay: hERG protection against dofetilide inhibition, confirmation, cell-based, thallium flux, duplicate retest, dofetilide IC70 (AID 1835); conditions: hERG cell line, FluxOR thallium flux, dofetilide-blocked; at 10 µM; active compounds read high
Sequence (Q12809 whole entry, looked up): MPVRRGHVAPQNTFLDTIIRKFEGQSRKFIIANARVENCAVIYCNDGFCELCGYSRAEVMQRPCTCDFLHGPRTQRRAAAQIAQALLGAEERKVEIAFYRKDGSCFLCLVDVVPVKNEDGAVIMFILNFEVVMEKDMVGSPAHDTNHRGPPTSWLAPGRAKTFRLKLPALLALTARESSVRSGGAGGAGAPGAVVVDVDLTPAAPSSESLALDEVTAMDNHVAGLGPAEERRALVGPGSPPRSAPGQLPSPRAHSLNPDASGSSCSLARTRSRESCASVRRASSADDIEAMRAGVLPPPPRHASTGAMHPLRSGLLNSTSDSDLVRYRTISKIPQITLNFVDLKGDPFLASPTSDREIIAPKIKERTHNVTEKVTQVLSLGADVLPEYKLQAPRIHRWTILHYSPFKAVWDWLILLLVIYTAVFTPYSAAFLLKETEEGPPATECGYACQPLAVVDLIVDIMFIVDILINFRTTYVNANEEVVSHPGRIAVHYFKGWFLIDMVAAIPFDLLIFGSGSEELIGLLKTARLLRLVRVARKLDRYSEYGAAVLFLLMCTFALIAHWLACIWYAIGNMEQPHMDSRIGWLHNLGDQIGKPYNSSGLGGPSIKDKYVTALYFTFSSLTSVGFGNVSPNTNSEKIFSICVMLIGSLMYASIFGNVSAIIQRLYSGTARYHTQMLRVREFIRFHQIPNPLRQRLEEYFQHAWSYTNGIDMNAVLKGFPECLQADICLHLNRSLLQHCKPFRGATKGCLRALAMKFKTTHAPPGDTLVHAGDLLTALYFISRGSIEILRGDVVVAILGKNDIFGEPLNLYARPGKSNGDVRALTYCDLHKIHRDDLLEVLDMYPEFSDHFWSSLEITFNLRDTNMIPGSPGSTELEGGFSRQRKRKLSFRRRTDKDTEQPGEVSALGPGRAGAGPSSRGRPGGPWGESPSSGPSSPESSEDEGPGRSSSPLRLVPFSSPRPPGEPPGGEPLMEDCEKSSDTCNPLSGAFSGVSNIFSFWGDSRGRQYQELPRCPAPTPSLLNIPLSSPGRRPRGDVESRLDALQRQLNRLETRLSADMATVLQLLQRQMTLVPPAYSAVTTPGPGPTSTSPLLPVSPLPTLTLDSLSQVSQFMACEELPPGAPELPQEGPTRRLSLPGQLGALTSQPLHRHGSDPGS

| SMILES | activity increase over dofetilide control, less the hit threshold |
| --- | --- |
| COc1cc(Br)cc(/C=N/NC(=O)Cc2ccccc2)c1O | -9% |
| O=C(O)c1cc(NN=C2c3ccccc3-c3ccccc32)ccc1Cl | -4% |
| Cc1cc([N+](=O)[O-])ccc1-c1ccc(C2Nc3ccccc3C(=O)N2O)o1 (stereo not drawn) | 7% (active) |
| NC(=O)c1nsc(C(=O)N(CC(=O)NCc2ccccc2)c2ccc(F)cc2)c1N | -22% |
| CCN(CC)CCCNC(=O)c1cn(-c2cccc(OC)c2)c(=O)c2ccccc12 | -16% |
| CCN(CC)S(=O)(=O)c1cc(OC)ccc1N=Nc1ccc(O)c2ncccc12 | 27% (active) |
| CCOc1ccc(NC(=S)NS(=O)(=O)c2cc(Br)ccc2OCC)cc1 | 37% (active) |
| CCC(C)NC(=O)Cn1nc(C(F)(F)F)c2c1CCCC2 (stereo not drawn) | -7% |
| Cc1ccc(C)n1-n1c(C)nc2scc(-c3ccccc3)c2c1=O | -20% |
| CCOC(=O)c1sc2nc(C)[nH]c(=S)c2c1C | 21% (active) |
| CCOC(=O)CN1N=C(/C=C/c2ccc(OC)cc2)CCC1=O | -25% |
| CC(C)C(NC(=O)c1ccccc1)C(=O)N/N=C\c1ccco1 (stereo not drawn) | -17% |
| CCOc1ccc2nc(N3C(=O)/C(=C/c4ccc(Cl)cc4)NC3=S)sc2c1 | 22% (active) |
| COc1ccccc1-n1c(C)nc2cc(C(=O)NCc3ccc4c(c3)OCO4)ccc21 | -27% |
| COC(=O)CNc1nc(Cl)nc(Nc2ccc(C)cc2)n1 | -7% |
| CCNC(=S)Nc1nc2c(cc1C(=O)OCC)CCCC2 | 2% (active) |
| CC1CC(C)CN(CCCNC(=O)Cc2c(C(=O)O)[nH]c3ccccc23)C1 (stereo not drawn) | -14% |
| COc1cc(C(=S)N2CCOCC2)ccc1OC(=O)c1ccc([N+](=O)[O-])cc1[N+](=O)[O-] | -22% |
| COc1ccc(NC(=O)c2onc(C)c2Cl)cc1 | -10% |
| O=c1c(-c2ccccc2)nc(-c2ccccc2)cn1O | 33% (active) |
| Cc1nn(-c2ccccc2)c(Cl)c1/C=C1\SC(=S)NC1=O | 51% (active) |
| CCCCn1nnc(NC(=O)Cc2ccc(Cl)cc2)n1 | -3% |
| Cc1cc(C)nc(NS(=O)(=O)c2ccc(NC(=O)Cc3ccccc3)cc2)n1 | -5% |
| CCC1(C)Cc2c(sc3nc(SC)[nH]c(=S)c23)CO1 (stereo not drawn) | 87% (active) |
| O=C(NCc1ccco1)C1CCN(C(=O)Cc2ccccc2)CC1 | -7% |

| SMILES | activity increase over dofetilide control, less the hit threshold |
| --- | --- |
| COc1cc(OC)cc(C(=O)NC(=S)Nc2ccc(NC(=O)c3ccco3)cc2)c1 | -15% |
| COc1ccc(NC(=O)CN2C(=O)S/C(=C/c3cccn3-c3ccc(C(=O)O)cc3)C2=O)cc1 | 94% (active) |
| Cc1ccc(C(C)NC(=O)C2CCCC2)cc1C (stereo not drawn) | 4% (active) |
| COc1ccccc1Cn1c(=S)[nH]c2ccc(Br)cc2c1=O | 6% (active) |
| COc1ccc(CCNC(=O)CSc2ccc3nnc(CCNC(=O)c4ccccc4)n3n2)cc1OC | -13% |
| COc1cccc(NC(=O)CSCc2n[nH]c(=O)[nH]2)c1 | -20% |
| COc1ccc(C(=O)CC(=O)C(=O)Nc2ccccc2OC)cc1 | 2% (active) |
| O=C(NCc1ccco1)c1ccc(OCC2CCCO2)cc1 (stereo not drawn) | -22% |
| O=C(O)C/C(=C\c1cc(Br)cs1)c1nc2ccccc2o1 | -6% |
| CCOc1ccc(/C=C2/SC(=O)NC2=S)cc1 | 92% (active) |
| Cc1cc(=O)oc(C)c1C(=O)NCCC(C)C | -17% |
| Cc1ccccc1NP(=O)(c1ccccc1)c1nc2ccccc2s1 (stereo not drawn) | -8% |
| O=C1CC(N2CCN(c3ccccc3Cl)CC2)C(=O)N1c1ccc(F)cc1 (stereo not drawn) | -10% |
| S=C(Nc1ccc(Cl)cc1)c1nc2ccccc2s1 | 46% (active) |
| O=C(NC(=S)Nc1nc2c(s1)CCCC2)c1ccc(C(=O)c2ccccc2)cc1 | -3% |
| CNC(=O)CSc1nnc(-c2ccco2)n1-c1ccccc1 | -14% |
| CC(Sc1n[nH]c(=O)[nH]c1=O)C(=O)OCc1ccccc1 (stereo not drawn) | -11% |
| COc1ccc(-c2cc(C(=O)N3CCCC3)no2)cc1OC | 0% |
| CCC1(CC)Cc2ccccc2-c2[nH]c(=S)[nH]c(=O)c21 | -6% |
| O=C(NC(=S)N1CCCc2ccccc21)c1ccccc1 | -18% |
| Cc1noc(C)c1-c1nnc(-c2ccc(C(F)(F)F)cc2)o1 | -11% |
| CC(C)Oc1c(Cl)cc(CNC(C)(C)CO)cc1Cl | 1% (active) |
| Cn1c(CNC(=O)CNC(=O)c2ccc(F)cc2)cc(=O)n(C)c1=O | -15% |
| COc1cc(/C=C2/SC(=S)N(CC(=O)O)C2=O)ccc1OCC(=O)Nc1ccc(C)c(C)c1 | 89% (active) |
| CCC(=O)N1CCN(c2nc(CC)nc3sc4c(c23)CCCC4)CC1 | -30% |

| SMILES | activity increase over dofetilide control, less the hit threshold |
| --- | --- |
| COc1ccc2ncc(OC(C)=O)cc2c1 | -14% |
| COc1cccc(-c2cc(C(F)(F)F)nc(N3CCCCC3)n2)c1 | -17% |
| CCCCn1c(N)c(C(=S)NC(=O)CC(C)(C)C)c(=O)n(C)c1=O | -3% |
| O=C(Nc1nnc(-c2ccccc2)o1)c1ccc(Cl)cc1 | -19% |
| Cc1cc(C(=O)NNC2CC(=O)N(c3ccc4ccccc4c3)C2=O)c(C)o1 (stereo not drawn) | -6% |
| O=C(Cn1cnc2ccccc21)c1ccccc1 | -5% |
| COC(=O)c1ccc(/C=C/c2ccc3cccc(OC)c3n2)cc1 | -7% |
| CCn1c(SC(C)C(=O)O)nc2sc3c(c2c1=O)CCC3 (stereo not drawn) | 7% (active) |
| CCCn1c(SCC(N)=O)nc2c(c1=O)C1(CCCC1)Cc1ccccc1-2 | 2% (active) |
| CN(CC(=O)Nc1nc2ccccc2s1)S(=O)(=O)c1ccc(Cl)cc1 | -17% |
| O=C(C1CC1)N1N=C(c2ccccc2)CC1(O)C(F)(F)C(F)(F)F (stereo not drawn) | -11% |
| O=C(O)CCCn1cc(NC(=O)COc2ccc(F)cc2)cn1 | -17% |
| CCCCSc1nnc(CCC)n1N | -21% |
| COc1cc(C(=O)NCCNc2nc3cc(C)ccc3cc2C#N)cc(OC)c1OC | -2% |
| CCOC(=O)N1CCN(C(=O)CCn2c(=S)[nH]c3ccsc3c2=O)CC1 | -6% |
| O=c1c2cc(Cl)ccc2nc(-c2ccc([N+](=O)[O-])cc2)n1O | 16% (active) |
| CCCCCCCCCCn1c2c(c(=N)c3c1CCC3)CCC2 | 49% (active) |
| O=C(NC1CCN(c2ncccn2)CC1)c1c(F)cccc1F | -2% |
| O=C(OCc1ccccc1)/C(=C/c1cccc([N+](=O)[O-])c1)NC(=O)c1ccco1 | -5% |
| N#C/C(=C\c1ccc(-c2ccccc2Cl)o1)C(=O)Nc1nc2ccccc2s1 | -6% |
| O=C(O)CCCN1C(=O)C2C3c4ccccc4C(c4ccccc43)[C@@H]2C1=O (stereo partly drawn) | -15% |
| CS(=O)(=O)N(Cc1ccccc1)c1ccc(C(=O)Nc2ccc(C(N)=O)cc2)cc1 | 82% (active) |
| Cn1c(=S)[nH]c2scc(-c3cccs3)c2c1=O | 60% (active) |
| CCCSC(=S)c1c(C)[nH]n(-c2ccccc2)c1=O | 0% |
| O=C(COC(=O)c1cccs1)NCCN1C(=O)CSC1=O | -9% |

| SMILES | activity increase over dofetilide control, less the hit threshold |
| --- | --- |
| Cc1cc(=O)[nH]c(SCC(=O)NC2CCCCC2)n1 | 0% |
| O=C(c1csc(Nc2ccccc2Cl)n1)N1CCCC1 | 6% (active) |
| CCCCCOCC1CC(C/C(C)=N/Nc2nc(-c3ccccc3)cs2)C(=O)O1 (stereo not drawn) | -5% |
| C[n+]1ccccc1COc1ccc(C(C)(C)C)cc1 | -15% |
| CCOC(=O)c1sc2nc(N3CCOCC3)c3c(c2c1N)CCN(Cc1ccccc1)C3 | -5% |
| COc1ccc(N2CCN(S(=O)(=O)c3ccc(Br)s3)CC2)cc1 | -14% |
| COc1ccc(C(=O)NC(=S)N2CCC(C)CC2)cc1 | -11% |
| NC(=O)C1CCN(C(=O)c2cc3c(s2)CCCC3)CC1 | 9% (active) |
| O=C(O)c1c2c(nc3ccccc13)/C(=C/c1cccc([N+](=O)[O-])c1)CCC2 | -18% |
| CCOC(=O)c1c(NS(=O)(=O)c2ccc(Br)cc2)sc2c1CCC2 | 68% (active) |
| Cc1[nH]n2c(=O)cc(C(C)C)nc2c1-c1ccccc1 | -6% |
| O=C(N=C1SC2CS(=O)(=O)CC2N1c1cccc(Cl)c1Cl)C1CCCO1 (stereo not drawn) | -15% |
| Cc1ccc(C(=O)COC(=O)C2CCC2)cc1 | 4% (active) |
| O=C(Nc1ccc(Cl)c(-c2nc3ccccc3[nH]2)c1)c1cccnc1 | -43% |
| Cc1cc(Cl)c(S(N)(=O)=O)cc1OCC(=O)NC1CCCCC1 | -8% |
| Cc1cc2ccccn2c1C(=S)NC(=O)c1ccccc1 | 50% (active) |
| COC(=O)C1=NN(C(=O)c2ccc(Cl)cc2)C(O)(c2ccccc2)C1 (stereo not drawn) | 74% (active) |
| O=C(NC(=S)Nc1ccccc1Cl)c1csnn1 | 79% (active) |
| Cc1ccc(Cn2nnc3c(=O)n(CC(=O)N4CCCc5ccccc54)cnc32)cc1 | 2% (active) |
| C/C(=N\NC(=O)c1ccoc1C)c1cccc2ccccc12 | -13% |
| CC(=O)Nc1ccc2nc(NC(=O)c3ccc([N+](=O)[O-])o3)sc2c1 | 5% (active) |
| COC(=O)c1cc2sc(Cl)cc2n1CC(=O)NCC1CCCO1 (stereo not drawn) | -8% |
| Cc1ccc(Oc2ccc(OCC(=O)NC(CC(C)C)C(=O)O)cc2)cc1 (stereo not drawn) | -20% |
